The supplement of paper PMC10849652
Of roughly 8,800 targets only a part is listed; those with a hit were picked by preference. About 0.5% of all pairs of compound and target were hits. A number with no mark means an inactive call.

Experiments:
Assay in all cases: log2 fold change, soluble protein after heating vs DMSO (PISA); higher = thermal stabilisation; K562 lysate, 10 uM; active = over 0.2 and 3.5 SD of the protein, either way, in both replicates (recomputed)
[1] = compound: C1=CC=C(C=C1)[C@H](COC2=CC3=C(C=C2)NC(=O)N3)NC(=O)C4=CC=CN(C4=O)CC5=CC(=C(C=C5)F)F
In short: (§1)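 Soluble protein was defined as the supernatant remaining after 21,000xg for 90 min, following pooling of heated aliquots and adjustment to 0.5% NP-40 at 4°C. Before that, crude K562 extract at 1 mg/mL protein in PBS pH 7.4 with 1 mM MgCl2 was treated with 10 μM compound for 30 min and heated for 3 min across 48°C-58°C. Quantification used TMTpro 16plex LC-MS/MS with channel sums equalised, and values are log-two fold changes in thermal stability relative to solvent controls from duplicates.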

[2] = compound: CC1=C(SC2=C1C(=N[C@H](C3=NN=C(N32)C)CC(=O)N)C4=CC=C(C=C4)Cl)C
In short: as §1

[3] = compound: CC1=C2C(=CC=C1)N=C(N(C2=O)C3=CC=CC=C3C)CN4C=NC5=C(N=CN=C54)N
In short: as §1

[4] = compound: Cc1sc2c(c1C)C(c1ccc(Cl)cc1)=N[C@@H](CC(=O)OC(C)(C)C)c1nnc(C)n1-2
In short: as §1

[5] = compound: c1ccc([C@@H]2C[C@H]2NC2CCNCC2)cc1
In short: as §1

APAF1 (UniProt O14727)
log2 fold change [1]: -0.013
log2 fold change [2]: 0.004
log2 fold change [3]: 0.022
log2 fold change [4]: 0.012
log2 fold change [5]: 0.02

ADK, A0A5F9ZH76
log2 fold change [1]: -0.136
log2 fold change [2]: 0.197

ACTBL2 (UniProt Q562R1)
Sequence of UniProt Q562R1 (Q562R1 whole entry, looked up): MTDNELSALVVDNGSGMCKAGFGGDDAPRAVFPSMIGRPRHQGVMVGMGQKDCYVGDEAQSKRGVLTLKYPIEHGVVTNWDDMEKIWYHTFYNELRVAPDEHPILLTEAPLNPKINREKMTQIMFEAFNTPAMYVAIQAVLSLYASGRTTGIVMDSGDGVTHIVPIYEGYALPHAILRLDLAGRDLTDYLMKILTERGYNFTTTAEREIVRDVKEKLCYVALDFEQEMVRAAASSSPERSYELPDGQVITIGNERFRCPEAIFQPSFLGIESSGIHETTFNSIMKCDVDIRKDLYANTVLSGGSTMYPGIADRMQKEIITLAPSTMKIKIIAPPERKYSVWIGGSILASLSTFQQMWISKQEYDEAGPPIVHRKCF
log2 fold change [1]: 0.138
log2 fold change [2]: -0.194
log2 fold change [3]: -0.016
log2 fold change [4]: 0.106
log2 fold change [5]: 0.365

AFF4 (UniProt Q9UHB7)
Sequence of UniProt Q9UHB7 (Q9UHB7 whole entry, looked up): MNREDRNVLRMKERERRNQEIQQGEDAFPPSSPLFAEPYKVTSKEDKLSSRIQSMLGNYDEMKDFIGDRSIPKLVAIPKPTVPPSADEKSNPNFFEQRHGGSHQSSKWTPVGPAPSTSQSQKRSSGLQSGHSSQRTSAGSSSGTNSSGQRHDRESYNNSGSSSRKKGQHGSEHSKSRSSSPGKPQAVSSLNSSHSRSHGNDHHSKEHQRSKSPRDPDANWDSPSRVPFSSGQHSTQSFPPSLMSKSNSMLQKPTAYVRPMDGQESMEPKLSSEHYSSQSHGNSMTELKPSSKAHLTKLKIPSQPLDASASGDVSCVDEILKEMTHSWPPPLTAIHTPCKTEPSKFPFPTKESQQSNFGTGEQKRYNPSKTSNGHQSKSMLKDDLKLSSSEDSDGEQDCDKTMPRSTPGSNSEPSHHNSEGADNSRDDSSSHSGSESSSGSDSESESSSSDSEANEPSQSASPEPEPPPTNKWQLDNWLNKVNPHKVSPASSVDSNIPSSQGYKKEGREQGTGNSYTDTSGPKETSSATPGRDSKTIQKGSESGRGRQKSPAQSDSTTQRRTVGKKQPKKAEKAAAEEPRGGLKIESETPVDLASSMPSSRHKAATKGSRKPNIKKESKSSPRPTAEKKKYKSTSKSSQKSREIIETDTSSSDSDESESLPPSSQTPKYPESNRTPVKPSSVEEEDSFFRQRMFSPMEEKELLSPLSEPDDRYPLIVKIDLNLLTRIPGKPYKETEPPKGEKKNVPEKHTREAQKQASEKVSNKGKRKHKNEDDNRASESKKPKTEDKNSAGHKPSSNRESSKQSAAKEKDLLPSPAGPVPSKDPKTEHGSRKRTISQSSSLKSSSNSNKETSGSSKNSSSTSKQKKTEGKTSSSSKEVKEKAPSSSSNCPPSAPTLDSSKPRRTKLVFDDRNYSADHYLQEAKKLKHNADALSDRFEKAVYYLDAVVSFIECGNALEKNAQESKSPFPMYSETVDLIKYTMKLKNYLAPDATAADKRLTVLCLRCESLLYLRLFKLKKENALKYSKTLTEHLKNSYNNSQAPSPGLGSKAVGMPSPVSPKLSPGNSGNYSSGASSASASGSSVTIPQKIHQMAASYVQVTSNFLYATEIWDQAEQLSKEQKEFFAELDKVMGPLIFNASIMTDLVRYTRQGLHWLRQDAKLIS
log2 fold change [1]: -0.362 (active)
log2 fold change [2]: -0.269
log2 fold change [3]: -0.081
log2 fold change [4]: -0.026
log2 fold change [5]: -0.052

ABHD13 (UniProt Q7L211)
Sequence of UniProt Q7L211 (Q7L211 whole entry, looked up): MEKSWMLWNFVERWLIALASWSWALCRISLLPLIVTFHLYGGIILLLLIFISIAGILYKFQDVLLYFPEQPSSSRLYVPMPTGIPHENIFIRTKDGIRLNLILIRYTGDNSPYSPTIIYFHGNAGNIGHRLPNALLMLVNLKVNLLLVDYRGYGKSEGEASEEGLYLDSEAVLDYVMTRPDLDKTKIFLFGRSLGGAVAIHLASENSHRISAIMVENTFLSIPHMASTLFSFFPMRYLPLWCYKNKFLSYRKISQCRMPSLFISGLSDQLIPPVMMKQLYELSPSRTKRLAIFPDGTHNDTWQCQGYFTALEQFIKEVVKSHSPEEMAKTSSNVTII
log2 fold change [1]: 0.043
log2 fold change [2]: -0.127
log2 fold change [3]: 0.153
log2 fold change [4]: -0.171
log2 fold change [5]: -0.246

ABHD17B (UniProt Q5VST6)
Sequence of UniProt Q5VST6 (Q5VST6 whole entry, looked up): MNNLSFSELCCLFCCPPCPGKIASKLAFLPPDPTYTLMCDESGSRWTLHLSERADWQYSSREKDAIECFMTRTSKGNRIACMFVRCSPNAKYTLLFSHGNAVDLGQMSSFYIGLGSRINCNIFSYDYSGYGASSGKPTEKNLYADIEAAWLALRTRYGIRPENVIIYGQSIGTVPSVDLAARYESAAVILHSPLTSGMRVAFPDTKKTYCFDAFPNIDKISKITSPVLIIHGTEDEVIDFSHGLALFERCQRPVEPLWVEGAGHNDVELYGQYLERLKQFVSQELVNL
log2 fold change [1]: 0.014
log2 fold change [2]: 0.044
log2 fold change [3]: -0.028
log2 fold change [4]: -0.044
log2 fold change [5]: -0.198

APEX1 (UniProt P27695)
Sequence of UniProt P27695 (P27695 whole entry, looked up): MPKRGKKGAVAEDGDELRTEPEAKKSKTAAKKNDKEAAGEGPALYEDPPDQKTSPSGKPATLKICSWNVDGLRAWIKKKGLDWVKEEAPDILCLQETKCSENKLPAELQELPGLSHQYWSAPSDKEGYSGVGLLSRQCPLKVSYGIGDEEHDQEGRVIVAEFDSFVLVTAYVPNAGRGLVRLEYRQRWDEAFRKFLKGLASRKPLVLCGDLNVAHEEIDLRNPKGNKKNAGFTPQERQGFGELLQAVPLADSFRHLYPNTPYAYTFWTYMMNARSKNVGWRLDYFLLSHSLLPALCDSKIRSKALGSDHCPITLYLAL
log2 fold change [1]: 0.055
log2 fold change [2]: 0.007
log2 fold change [3]: -0.007
log2 fold change [4]: 0.086
log2 fold change [5]: 0.131

ACAT1 (UniProt P24752)
Sequence of UniProt P24752 (P24752 whole entry, looked up): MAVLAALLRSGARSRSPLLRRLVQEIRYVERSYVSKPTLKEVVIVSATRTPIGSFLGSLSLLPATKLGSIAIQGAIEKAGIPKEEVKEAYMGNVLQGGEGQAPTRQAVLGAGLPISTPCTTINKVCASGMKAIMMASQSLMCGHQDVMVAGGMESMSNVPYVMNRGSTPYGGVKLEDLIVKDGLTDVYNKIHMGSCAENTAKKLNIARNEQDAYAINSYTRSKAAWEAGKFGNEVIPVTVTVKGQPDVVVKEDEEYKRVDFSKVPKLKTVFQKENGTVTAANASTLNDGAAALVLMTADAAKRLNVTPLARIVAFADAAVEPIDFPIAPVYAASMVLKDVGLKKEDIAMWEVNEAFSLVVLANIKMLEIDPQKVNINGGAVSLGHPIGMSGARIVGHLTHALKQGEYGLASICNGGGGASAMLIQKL
log2 fold change [1]: -0.007
log2 fold change [2]: 0.029
log2 fold change [3]: -0.016
log2 fold change [4]: 0.031
log2 fold change [5]: 0.024

ACSL1 (UniProt P33121)
Sequence of UniProt P33121 (P33121 whole entry, looked up): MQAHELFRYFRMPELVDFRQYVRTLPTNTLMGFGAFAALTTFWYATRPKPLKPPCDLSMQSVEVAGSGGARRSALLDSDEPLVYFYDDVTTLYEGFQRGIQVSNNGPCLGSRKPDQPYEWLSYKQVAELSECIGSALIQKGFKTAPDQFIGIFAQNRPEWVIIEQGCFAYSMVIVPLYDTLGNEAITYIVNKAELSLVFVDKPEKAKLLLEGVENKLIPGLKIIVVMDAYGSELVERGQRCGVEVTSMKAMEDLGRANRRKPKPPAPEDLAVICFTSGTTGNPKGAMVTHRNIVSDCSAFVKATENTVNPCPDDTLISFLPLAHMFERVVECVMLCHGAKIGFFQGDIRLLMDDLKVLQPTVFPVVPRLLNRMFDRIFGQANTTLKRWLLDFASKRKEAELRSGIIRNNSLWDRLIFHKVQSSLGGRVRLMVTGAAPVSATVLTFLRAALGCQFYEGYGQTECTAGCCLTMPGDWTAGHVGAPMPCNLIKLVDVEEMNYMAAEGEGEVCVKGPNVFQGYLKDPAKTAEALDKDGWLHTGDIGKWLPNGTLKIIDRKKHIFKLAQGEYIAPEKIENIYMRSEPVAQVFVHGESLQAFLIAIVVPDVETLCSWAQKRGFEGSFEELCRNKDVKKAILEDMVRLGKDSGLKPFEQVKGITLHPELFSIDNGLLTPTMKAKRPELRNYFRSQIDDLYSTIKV
log2 fold change [1]: -0.136
log2 fold change [2]: 0.004
log2 fold change [3]: 0.014
log2 fold change [4]: 0.063
log2 fold change [5]: 0.021

AP3D1 isoform 5 (UniProt O14617)
Sequence of UniProt O14617 (O14617 whole entry, looked up): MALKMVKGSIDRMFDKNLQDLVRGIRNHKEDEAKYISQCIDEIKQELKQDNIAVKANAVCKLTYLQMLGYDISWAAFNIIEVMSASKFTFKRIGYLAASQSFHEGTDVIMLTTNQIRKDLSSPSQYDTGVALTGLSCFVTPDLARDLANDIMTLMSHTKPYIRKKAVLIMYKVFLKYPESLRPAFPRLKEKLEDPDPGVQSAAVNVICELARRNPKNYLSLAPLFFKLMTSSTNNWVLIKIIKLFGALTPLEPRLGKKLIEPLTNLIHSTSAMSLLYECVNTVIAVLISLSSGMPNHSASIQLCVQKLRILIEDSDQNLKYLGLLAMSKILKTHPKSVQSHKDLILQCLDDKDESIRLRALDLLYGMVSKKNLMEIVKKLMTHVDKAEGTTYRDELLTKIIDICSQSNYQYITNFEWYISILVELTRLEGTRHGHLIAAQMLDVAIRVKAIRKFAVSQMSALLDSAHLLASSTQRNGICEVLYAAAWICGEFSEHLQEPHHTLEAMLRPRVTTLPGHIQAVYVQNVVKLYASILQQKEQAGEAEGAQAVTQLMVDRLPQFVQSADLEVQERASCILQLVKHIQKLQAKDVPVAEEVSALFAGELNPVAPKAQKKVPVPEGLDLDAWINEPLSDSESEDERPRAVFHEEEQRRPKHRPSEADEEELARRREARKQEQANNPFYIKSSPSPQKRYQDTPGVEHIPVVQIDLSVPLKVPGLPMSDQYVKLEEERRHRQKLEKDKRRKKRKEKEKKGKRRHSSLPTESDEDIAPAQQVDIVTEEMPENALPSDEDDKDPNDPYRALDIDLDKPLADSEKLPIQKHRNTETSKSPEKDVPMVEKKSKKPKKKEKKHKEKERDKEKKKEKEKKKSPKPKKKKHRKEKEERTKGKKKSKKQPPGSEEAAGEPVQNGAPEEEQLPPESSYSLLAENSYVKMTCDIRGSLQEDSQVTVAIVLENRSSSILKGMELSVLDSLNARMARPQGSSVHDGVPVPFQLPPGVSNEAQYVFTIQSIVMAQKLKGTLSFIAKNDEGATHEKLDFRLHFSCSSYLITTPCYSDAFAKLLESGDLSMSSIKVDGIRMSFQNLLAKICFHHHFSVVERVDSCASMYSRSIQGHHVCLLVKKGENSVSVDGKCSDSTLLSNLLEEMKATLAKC
log2 fold change [1]: 0.042
log2 fold change [2]: -0.027
log2 fold change [3]: 0.003
log2 fold change [4]: 0.025
log2 fold change [5]: -0.028
